These targets were tested with C#CCNC(=O)CCSSCCC(=O)NCCc1ccc(C=O)c(C=O)c1 (assay: lysine labeling ratio R10:1 (500 µM / 50 µM probe), SILAC-ABPP in living cells; higher = lower intrinsic lysine reactivity toward the probe, active = 2 or less). Settings: HeLa; probe concentrations 500 vs 50 µM.
How it was run: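 Each lysine carries an R value: the filtered median of MS1 peptide ratios of high probe to low probe, with the median then taken over forward and reverse replicates. These came from living SILAC light and heavy HeLa cells in PBS at room temperature labelled with an alkyne-tagged, disulfide-linked lysine probe at 500 µM or 50 µM, in forward and reverse swaps. The lysates were mixed, clicked to biotin-azide, trypsin-digested, captured on neutravidin, released by DTT, alkylated and run by LC-MS/MS on a TIMS-TOF Pro. The highest value allowed is 20.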

Sequence of UniProt P05783 (P05783 whole entry): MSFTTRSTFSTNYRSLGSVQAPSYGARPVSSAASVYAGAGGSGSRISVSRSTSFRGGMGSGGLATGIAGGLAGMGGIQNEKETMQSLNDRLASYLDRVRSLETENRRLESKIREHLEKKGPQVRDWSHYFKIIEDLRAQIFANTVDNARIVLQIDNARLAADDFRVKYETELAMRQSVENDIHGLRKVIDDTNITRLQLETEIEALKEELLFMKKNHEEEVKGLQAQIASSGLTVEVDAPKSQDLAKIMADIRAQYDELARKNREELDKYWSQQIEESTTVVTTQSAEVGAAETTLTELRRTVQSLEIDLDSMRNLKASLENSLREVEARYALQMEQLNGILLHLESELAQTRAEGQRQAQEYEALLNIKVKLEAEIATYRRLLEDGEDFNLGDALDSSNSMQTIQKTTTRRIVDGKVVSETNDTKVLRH
Sequence of UniProt P26038 (P26038 whole entry): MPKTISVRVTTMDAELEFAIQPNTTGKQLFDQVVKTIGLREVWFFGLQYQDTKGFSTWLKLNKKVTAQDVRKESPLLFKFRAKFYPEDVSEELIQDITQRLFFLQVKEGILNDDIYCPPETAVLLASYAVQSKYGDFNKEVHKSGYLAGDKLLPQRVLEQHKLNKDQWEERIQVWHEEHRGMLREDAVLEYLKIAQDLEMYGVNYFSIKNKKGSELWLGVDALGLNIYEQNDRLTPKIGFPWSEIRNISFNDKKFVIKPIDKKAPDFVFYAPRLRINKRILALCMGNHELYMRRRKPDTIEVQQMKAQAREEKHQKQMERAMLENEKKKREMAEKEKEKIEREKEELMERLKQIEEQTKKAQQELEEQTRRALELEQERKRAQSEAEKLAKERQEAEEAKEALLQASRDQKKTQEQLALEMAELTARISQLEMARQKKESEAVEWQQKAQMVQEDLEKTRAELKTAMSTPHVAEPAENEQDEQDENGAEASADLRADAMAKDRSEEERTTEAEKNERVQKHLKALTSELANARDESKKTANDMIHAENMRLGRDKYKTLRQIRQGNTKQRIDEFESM
Sequence of UniProt P35579 (P35579 whole entry): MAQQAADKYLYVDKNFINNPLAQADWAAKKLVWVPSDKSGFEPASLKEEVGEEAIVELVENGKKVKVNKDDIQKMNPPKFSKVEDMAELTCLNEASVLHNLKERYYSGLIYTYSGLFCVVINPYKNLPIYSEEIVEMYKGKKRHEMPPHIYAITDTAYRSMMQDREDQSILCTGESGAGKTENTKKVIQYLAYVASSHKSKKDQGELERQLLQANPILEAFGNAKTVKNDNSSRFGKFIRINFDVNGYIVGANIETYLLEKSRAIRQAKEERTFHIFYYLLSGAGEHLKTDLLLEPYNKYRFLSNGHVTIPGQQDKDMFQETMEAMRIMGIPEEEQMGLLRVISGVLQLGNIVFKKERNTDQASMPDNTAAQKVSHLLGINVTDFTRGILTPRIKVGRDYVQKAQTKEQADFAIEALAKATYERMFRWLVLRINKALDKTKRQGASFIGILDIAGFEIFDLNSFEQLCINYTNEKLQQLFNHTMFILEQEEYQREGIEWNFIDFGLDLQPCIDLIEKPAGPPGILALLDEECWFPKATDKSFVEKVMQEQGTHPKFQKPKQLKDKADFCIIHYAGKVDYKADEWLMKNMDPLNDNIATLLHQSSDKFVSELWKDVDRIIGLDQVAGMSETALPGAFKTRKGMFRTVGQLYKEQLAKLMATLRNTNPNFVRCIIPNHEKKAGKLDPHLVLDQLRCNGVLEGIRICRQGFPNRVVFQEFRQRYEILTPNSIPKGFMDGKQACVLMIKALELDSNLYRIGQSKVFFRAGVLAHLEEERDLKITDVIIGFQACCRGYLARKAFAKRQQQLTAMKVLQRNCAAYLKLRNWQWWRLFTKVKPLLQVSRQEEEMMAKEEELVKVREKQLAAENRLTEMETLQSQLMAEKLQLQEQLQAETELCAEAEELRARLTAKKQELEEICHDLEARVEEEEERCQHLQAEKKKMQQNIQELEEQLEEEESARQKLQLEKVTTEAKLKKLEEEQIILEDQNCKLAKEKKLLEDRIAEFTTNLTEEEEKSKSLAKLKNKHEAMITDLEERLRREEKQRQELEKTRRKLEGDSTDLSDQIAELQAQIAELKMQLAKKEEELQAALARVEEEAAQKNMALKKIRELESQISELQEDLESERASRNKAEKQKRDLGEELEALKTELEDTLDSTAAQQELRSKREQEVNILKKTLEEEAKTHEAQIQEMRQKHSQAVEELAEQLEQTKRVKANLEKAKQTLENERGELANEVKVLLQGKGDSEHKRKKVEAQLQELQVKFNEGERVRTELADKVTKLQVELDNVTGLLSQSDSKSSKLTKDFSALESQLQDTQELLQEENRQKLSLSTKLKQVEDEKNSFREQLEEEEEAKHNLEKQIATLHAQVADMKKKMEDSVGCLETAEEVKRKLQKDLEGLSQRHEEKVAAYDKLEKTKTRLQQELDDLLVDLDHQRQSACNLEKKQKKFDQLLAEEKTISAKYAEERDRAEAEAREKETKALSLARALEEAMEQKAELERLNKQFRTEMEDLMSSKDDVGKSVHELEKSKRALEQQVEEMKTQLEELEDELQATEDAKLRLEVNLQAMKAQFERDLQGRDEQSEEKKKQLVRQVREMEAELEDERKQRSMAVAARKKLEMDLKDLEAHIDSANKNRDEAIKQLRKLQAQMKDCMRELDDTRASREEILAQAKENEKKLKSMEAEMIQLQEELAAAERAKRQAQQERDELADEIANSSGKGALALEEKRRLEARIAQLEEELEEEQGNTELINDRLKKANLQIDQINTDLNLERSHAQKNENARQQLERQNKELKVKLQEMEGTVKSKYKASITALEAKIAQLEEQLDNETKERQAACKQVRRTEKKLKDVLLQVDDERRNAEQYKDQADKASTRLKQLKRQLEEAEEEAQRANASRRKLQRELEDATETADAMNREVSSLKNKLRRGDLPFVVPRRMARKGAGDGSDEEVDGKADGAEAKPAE
Sequence of UniProt P08069 (P08069 whole entry, looked up): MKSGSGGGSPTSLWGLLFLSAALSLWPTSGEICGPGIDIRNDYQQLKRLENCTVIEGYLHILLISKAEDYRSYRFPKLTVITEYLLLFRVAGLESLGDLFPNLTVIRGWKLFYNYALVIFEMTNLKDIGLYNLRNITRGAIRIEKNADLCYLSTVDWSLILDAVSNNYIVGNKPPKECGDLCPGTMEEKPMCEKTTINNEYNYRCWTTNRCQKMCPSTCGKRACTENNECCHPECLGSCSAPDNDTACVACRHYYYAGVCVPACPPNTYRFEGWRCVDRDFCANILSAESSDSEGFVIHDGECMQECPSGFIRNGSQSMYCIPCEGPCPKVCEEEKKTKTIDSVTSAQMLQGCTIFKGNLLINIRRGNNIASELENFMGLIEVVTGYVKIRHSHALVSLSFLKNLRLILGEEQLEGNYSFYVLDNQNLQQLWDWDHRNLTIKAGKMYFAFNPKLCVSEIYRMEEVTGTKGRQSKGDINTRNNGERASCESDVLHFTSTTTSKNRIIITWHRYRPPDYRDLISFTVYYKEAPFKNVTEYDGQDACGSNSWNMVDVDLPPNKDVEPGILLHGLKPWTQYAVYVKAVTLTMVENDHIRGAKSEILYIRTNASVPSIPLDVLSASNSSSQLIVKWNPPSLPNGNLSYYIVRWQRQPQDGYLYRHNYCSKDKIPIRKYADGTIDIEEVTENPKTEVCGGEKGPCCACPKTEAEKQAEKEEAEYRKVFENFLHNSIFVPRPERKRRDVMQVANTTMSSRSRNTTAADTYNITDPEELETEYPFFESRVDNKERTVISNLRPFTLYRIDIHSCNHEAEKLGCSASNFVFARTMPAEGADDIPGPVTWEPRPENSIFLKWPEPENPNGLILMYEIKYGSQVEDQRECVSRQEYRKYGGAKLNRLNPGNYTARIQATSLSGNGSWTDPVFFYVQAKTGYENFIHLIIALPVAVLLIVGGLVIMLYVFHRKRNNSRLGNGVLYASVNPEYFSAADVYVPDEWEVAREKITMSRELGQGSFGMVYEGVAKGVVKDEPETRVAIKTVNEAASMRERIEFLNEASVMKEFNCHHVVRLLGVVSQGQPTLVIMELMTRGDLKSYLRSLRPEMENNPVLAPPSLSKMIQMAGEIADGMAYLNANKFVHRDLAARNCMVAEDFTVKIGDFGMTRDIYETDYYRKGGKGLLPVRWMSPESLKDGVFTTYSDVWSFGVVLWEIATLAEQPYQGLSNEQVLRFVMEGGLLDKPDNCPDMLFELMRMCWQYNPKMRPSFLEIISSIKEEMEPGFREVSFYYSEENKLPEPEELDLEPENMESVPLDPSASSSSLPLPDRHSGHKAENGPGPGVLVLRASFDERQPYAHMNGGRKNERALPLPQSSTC
Sequence of UniProt P54136 (P54136 whole entry): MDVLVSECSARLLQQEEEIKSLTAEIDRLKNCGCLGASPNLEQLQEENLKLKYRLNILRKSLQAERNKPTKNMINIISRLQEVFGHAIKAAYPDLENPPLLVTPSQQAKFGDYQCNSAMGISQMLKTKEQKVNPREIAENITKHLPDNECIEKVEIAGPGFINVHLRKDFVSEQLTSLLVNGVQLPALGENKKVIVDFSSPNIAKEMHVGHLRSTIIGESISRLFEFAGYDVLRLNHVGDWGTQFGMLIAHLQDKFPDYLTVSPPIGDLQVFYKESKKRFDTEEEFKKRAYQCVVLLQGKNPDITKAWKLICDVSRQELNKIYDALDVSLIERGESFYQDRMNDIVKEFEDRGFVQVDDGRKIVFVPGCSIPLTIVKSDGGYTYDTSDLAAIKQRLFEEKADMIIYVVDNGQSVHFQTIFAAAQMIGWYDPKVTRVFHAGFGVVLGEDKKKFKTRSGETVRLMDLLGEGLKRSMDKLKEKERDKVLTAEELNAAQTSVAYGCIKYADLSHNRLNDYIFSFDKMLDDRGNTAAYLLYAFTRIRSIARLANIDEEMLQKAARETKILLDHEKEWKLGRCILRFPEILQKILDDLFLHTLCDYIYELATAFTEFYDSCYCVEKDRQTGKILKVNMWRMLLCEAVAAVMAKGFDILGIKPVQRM
Sequence of UniProt P18859 (P18859 whole entry): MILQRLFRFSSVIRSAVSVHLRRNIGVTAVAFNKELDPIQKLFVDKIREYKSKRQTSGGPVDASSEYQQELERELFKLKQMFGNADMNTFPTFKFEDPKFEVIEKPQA

Lysine labeling ratio R10:1, active:
RARS (lysine site: K557) (UniProt P54136) 1.64
GNS (lysine site: K502) (UniProt P15586) 0.59
MYH9 (lysine site: K202) (UniProt P35579) 1.58
CCT4 (lysine site: K29) (UniProt P50991) 1.71
TLN1 (lysine site: K1544) (UniProt Q9Y490) 1.54
RPL5 (lysine site: K27) (UniProt P46777) 1.97

Lysine labeling ratio R10:1, inactive:
MSN (lysine site: K313) (UniProt P26038) 5.6
FRAS1 (lysine site: K2521) (UniProt Q86XX4) 2.03
HSPA9 (lysine site: K625) (UniProt P38646) 3.75
KRT18 (lysine site: K111) (UniProt P05783) 14.4
SMOC1 (lysine site: K53) (UniProt Q9H4F8) 2.22
UniProt P18859 (lysine site: K105) 3.04
EEF2 (lysine site: K445) (UniProt P13639) 2.7
CLTC (lysine site: K1501) (UniProt Q00610) 2.77
IGF1R (lysine site: K469) (UniProt P08069) 3.98
UniProt Q92729 (lysine site: K388) 3.11
RPL28 (lysine site: K72) (UniProt P46779) 2.12
